Experimental data published in PubChem BioAssay (NCI).
“And” between values parts separate entries of the source, which are not always exact repeats. Identical values can stand only once. About 79,000 compounds went through this panel and 15% of them were active in at least one assay; those are over-represented in the sample as a whole. The source holds several records for some structures; these can differ, active in one and inactive in another. The source made the active and inactive calls. Rule as the data show it: active = growth inhibition above about 70%; inactive = the rest.

Test: NCI Yeast Anticancer Drug Screen. Data for the bub3 strain (AID 167)
Conditions: S. cerevisiae bub3 mutant strain, at 5.0 µM (retest, dose inferred, filed as 0.5), stronger effect = higher value
Procedure, shortened: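 Screening used yeast with an engineered genetic alteration affecting cell cycle control. Compound-exposed cultures were compared with vehicle cultures, and reduced growth was taken as inhibition.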

Compound | growth inhibition
c1ccc(NC2=NCCN2)nc1 | -8% (inactive)
C[CH2][Sn]([CH2]C)([CH2]C)[O]C(=O)CO | 7% (inactive)
CC12CCC(O)CC1CCC1C2CCC2(C)C1CC1CC(=O)OC12 (centres undefined) | 72% (active)
Nc1ccc(N=Nc2ccccc2)cc1 | 3% (inactive)
C[n+]1c(/C=C/c2ccc(O)c3ncccc23)[se]c2ccccc21 | 2% (inactive)
COC(=O)C1=C(C)N2CCSC2(C)C(C(=O)OC)C1c1cccc(Cl)c1 (centres undefined) | 13% (inactive)
O=[N+]([O-])/C=C/c1ccccc1 | 85% (active)
CC12CCC(O)CC1CCC1C2CCC2(C)C(C(=O)CC(O)C(F)(F)F)CCC12 (centres undefined) | -15% (inactive)
CC(C)NCC(O)c1ccc(O)c(O)c1.[Pt].c1ccc([PH+](c2ccccc2)c2ccccc2)cc1.c1ccc([PH+](c2ccccc2)c2ccccc2)cc1 | -26% (inactive)
CCOC(=O)/C(=C\c1ccc(C(=O)OC)cc1)[Se]c1ccccc1 | 18% (inactive)
CC/C(=C/c1ccc2c(c1)OCO2)[N+](=O)[O-] | 83% (active)
CCOC(=O)C1=C(C)NC(=O)NC1c1ccc(N(CCCl)CCCl)cc1Cl (centres undefined) | 13% (inactive)
S=C(S)N1CCOCC1 | 45% (inactive)
CCOC(=O)c1ccccc1N | 0% (inactive)
C[n+]1c(/C=C/c2ccc(O)c(O)c2)[se]c2ccccc21 | -3% (inactive)
CS(=O)(=O)[O-].CS(=O)(=O)[O-].NC1CCCCC1N.[Pt+4] (centres undefined) | 99% (active)
COc1ccc2c(c1O)-c1cccc3c1[C@@H](C2)N(CCCl)CC3 | 19% (inactive)
COC(=O)CC1(C(=O)O)CC2(Cl)C(Cl)=C(Cl)C1(Cl)C2(Cl)Cl (centres undefined) | 1% (inactive)
CCCCN(C)CC(C(C)=O)C(c1ccccc1)c1c(O)c2ccccc2oc1=O (centres undefined) | 15% (inactive)
O=[n+]1c2ccccc2n([O-])c2ccccc21.[Cl][Ni][Cl] | 68% (inactive)

Compound | growth inhibition
COc1ccc(C(Cc2ccc(Cl)c(Cl)c2)NCCO)cc1 (centres undefined) | 4% (inactive)
O=C(N/N=C/c1cc(Cl)cc(Cl)c1[O-])c1ccccc1O.O=C(N/N=C/c1cc(Cl)cc(Cl)c1[O-])c1ccccc1O.[Zn+2] | 95% (active)
Oc1ccc(Cl)cc1Sc1cc(Cl)ccc1O | 99% (active) and 88% (active) and 68% (inactive)
O=S(=O)([O-])[O-].[OH3+].[OH3+].[OH3+].[Ru+2].c1ccccc1 | -11% (inactive)
CCCCCC(Cn1ccnc1)c1ccc(Cl)cc1Cl (centres undefined) | 72% (active)
CC1=C(CO)C(=O)OC(C(C)C2CCC3C4CC5OC56C(O)C(N5CC5)=CC(=O)C6(C)C4CCC23C)C1 (centres undefined) | 13% (inactive)
CCCC[CH2][Sn]([CH2]CCCC)[CH2]CCCC.CCCC[CH2][Sn]([CH2]CCCC)[CH2]CCCC | 20% (inactive)
CCC[CH2][Sn]1([CH2]CCC)[O]C(=O)C(C(C)C)N=Cc2ccccc2[O]1 (centres undefined) | -4% (inactive)
Oc1c(Cl)cc(-c2cc(Cl)c(O)c(Cl)c2)cc1Cl | 92% (active)
CC(=O)Nc1ccc(/C=N/N=C(/N)N[N+](=O)[O-])cc1 | -2% (inactive)
CC(Br)c1ccccc1 (centres undefined) | 6% (inactive)
C[Si]1(C)CCCCC2(C1)C(=O)NC(=O)NC2=O | -5% (inactive)
CCCCCCCCCCCCCCCc1cccc(O)c1O | 1% (inactive)
CC1(C)OC2OC3C(CN(CCCl)Cc4ccccc4)OC(c4ccccc4)OC3C2O1 (centres undefined) | 0% (inactive)
FC(F)(F)c1nc2ccc(SSc3ccc4nc(C(F)(F)F)[nH]c4c3)cc2[nH]1 | 1% (inactive)
O=[N+]([O-])c1csc([N+](=O)[O-])c1 | 89% (active)
CCc1cc2c(cc1-c1csc(C/C(N)=N/O)n1)C(C)(C)CCC2(C)C | 48% (inactive)
CCCCCCCC[N+](CCCC)(CCCC)CCCC (tested in a mixture with another compound) | 100% (active)
CCC[CH2][Sn]([CH2]CCC)([S]C#N)[S]C#N | 96% (active)
